Data from PubChem BioAssay AID1159580 (chemical genetic matrix, 2015).
About 2,000 (36%) of roughly 5,500 compounds were called active. Roughly 18% stayed inconclusive and do not appear here. Rule as the data show it: active = normalized growth mostly below about 0.91 (no sharp cut-off); inconclusive = no clear call, values can overlap the other calls; inactive = mostly above about 0.92. The list shows a part of the results.

Experiment: chemical genetic growth profiling, strain panel (AID 1159580);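 also: tested at 20 µM; growth read once vehicle control cultures reached saturation at 30 °C; 1 = growth at the plate median or of vehicle wells; lower values mean less growth of the strain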
Conditions: growth OD
[1] = S. cerevisiae deletion strains, locus YDR150W, strain NUM1, stronger effect = lower value
[2] = S. cerevisiae deletion strains, locus YMR263W, strain SAP30, stronger effect = lower value
[3] = S. cerevisiae deletion strains, locus YPL055C, strain LGE1, stronger effect = lower value
[4] = S. cerevisiae deletion strains, locus YPL241C, strain CIN2, stronger effect = lower value
[5] = S. cerevisiae deletion strains, locus YDL101C, strain DUN1, stronger effect = lower value
[6] = S. cerevisiae deletion strains, locus YHR030C, strain SLT2, stronger effect = lower value

Measured: normalized growth

OCc1cc(C(O)CNCCCCCCOCCCCc2ccccc2)ccc1O (stereo unspecified)
inactive: S. cerevisiae deletion strains, locus YAL040C, strain CLN3, stronger effect = lower value 1.07 | S. cerevisiae deletion strains, locus YCL061C, strain MRC1 (second series), stronger effect = lower value 1.01 | [1] 1.01 | S. cerevisiae deletion strains, locus YDR363W, strain ESC2, stronger effect = lower value 0.995 | S. cerevisiae deletion strains, locus YER002W, strain NOP16, stronger effect = lower value 1.02 | [2] 1.01 | S. cerevisiae deletion strains, locus YMR307W, strain GAS1, stronger effect = lower value 0.992 | S. cerevisiae deletion strains, locus YNL175C, strain NOP13, stronger effect = lower value 1.01 | S. cerevisiae deletion strains, locus YNL197C, strain WHI3, stronger effect = lower value 1.01 | S. cerevisiae deletion strains, locus YNL224C, strain SQS1, stronger effect = lower value 1.01 | S. cerevisiae deletion strains, locus YOR083W, strain WHI5 (second series), stronger effect = lower value 1.01 | [3] 0.983 | [4] 0.997

N/C(Cn1ccc(C(F)(F)F)n1)=N/OS(=O)(=O)c1cccc(Cl)c1Cl
inactive: S. cerevisiae deletion strains, locus YAR019C, strain CDC15, stronger effect = lower value 0.979 | S. cerevisiae deletion strains, locus YBL105C, strain PKC1, stronger effect = lower value 0.989 | S. cerevisiae deletion strains, locus YBR135W, strain CKS1, stronger effect = lower value 0.977 | S. cerevisiae deletion strains, locus YBR136W, strain MEC1, stronger effect = lower value 0.985 | S. cerevisiae deletion strains, locus YBR160W, strain CDC28, stronger effect = lower value 0.972 | S. cerevisiae deletion strains, locus YDL017W, strain CDC7, stronger effect = lower value 0.994 | S. cerevisiae deletion strains, locus YDL028C, strain MPS1, stronger effect = lower value 0.985 | [5] 0.989 | S. cerevisiae deletion strains, locus YDL108W, strain KIN28, stronger effect = lower value 0.98 | S. cerevisiae deletion strains, locus YDL132W, strain cdc53, stronger effect = lower value 0.983 | S. cerevisiae deletion strains, locus YDL214C, strain PRR2, stronger effect = lower value 1.01 | S. cerevisiae deletion strains, locus YDR052C, strain DBF4, stronger effect = lower value 0.986 | S. cerevisiae deletion strains, locus YDR054C, strain cdc34, stronger effect = lower value 0.975 | S. cerevisiae deletion strains, locus YDR226W, strain ADK1, stronger effect = lower value 0.987 | S. cerevisiae deletion strains, locus YDR477W, strain SNF1, stronger effect = lower value 0.993 | S. cerevisiae deletion strains, locus YER123W, strain YCK3, stronger effect = lower value 0.989 | S. cerevisiae deletion strains, locus YER133W, strain GLC7, stronger effect = lower value 0.995 | S. cerevisiae deletion strains, locus YFL009W, strain cdc4, stronger effect = lower value 0.988 | S. cerevisiae deletion strains, locus YFL029C, strain CAK1, stronger effect = lower value 0.979 | S. cerevisiae deletion strains, locus YFR003C, strain YPI1, stronger effect = lower value 0.985 | S. cerevisiae deletion strains, locus YFR019W, strain FAB1, stronger effect = lower value 1 | S. cerevisiae deletion strains, locus YFR028C, strain CDC14, stronger effect = lower value 0.98 | S. cerevisiae deletion strains, locus YGR040W, strain KSS1, stronger effect = lower value 0.983 | S. cerevisiae deletion strains, locus YGR052W, strain FMP48, stronger effect = lower value 1.09 | S. cerevisiae deletion strains, locus YGR092W, strain DBF2, stronger effect = lower value 0.974 | [6] 1.07 | S. cerevisiae deletion strains, locus YHR079C, strain IRE1, stronger effect = lower value 1.05 | S. cerevisiae deletion strains, locus YHR082C, strain KSP1, stronger effect = lower value 1.11 | S. cerevisiae deletion strains, locus YHR205W, strain SCH9, stronger effect = lower value 1.02 | S. cerevisiae deletion strains, locus YIL147C, strain SLN1, stronger effect = lower value 0.987 | S. cerevisiae deletion strains, locus YJL095W, strain BCK1, stronger effect = lower value 1.08 | S. cerevisiae deletion strains, locus YJL128C, strain PBS2, stronger effect = lower value 0.988 | S. cerevisiae deletion strains, locus YJL157C, strain FAR1, stronger effect = lower value 1 | S. cerevisiae deletion strains, locus YJR016C, strain ILV3, stronger effect = lower value 0.989 | S. cerevisiae deletion strains, locus YJR066W, strain TOR1 (second series), stronger effect = lower value 0.982 | S. cerevisiae deletion strains, locus YJR066W, strain TOR1, stronger effect = lower value 1.12 | S. cerevisiae deletion strains, locus YKL048C, strain ELM1, stronger effect = lower value 0.984 | S. cerevisiae deletion strains, locus YKL067W, strain YNK1, stronger effect = lower value 0.994 | S. cerevisiae deletion strains, locus YKL101W, strain HSL1, stronger effect = lower value 1.01 | S. cerevisiae deletion strains, locus YKL193C, strain SDS22, stronger effect = lower value 0.983 | S. cerevisiae deletion strains, locus YKL203C, strain TOR2, stronger effect = lower value 1.06 | S. cerevisiae deletion strains, locus YLR113W, strain HOG1, stronger effect = lower value 1.04 | S. cerevisiae deletion strains, locus YLR133W, strain CKI1, stronger effect = lower value 1.01 | S. cerevisiae deletion strains, locus YLR403W, strain SFP1, stronger effect = lower value 0.992 | S. cerevisiae deletion strains, locus YML070W, strain DAK1, stronger effect = lower value 1 | S. cerevisiae deletion strains, locus YMR001C, strain CDC5, stronger effect = lower value 0.983 | S. cerevisiae deletion strains, locus YMR205C, strain PFK2 (second series), stronger effect = lower value 1 | S. cerevisiae deletion strains, locus YMR277W, strain FCP1, stronger effect = lower value 0.991 | S. cerevisiae deletion strains, locus YNL006W, strain LST8, stronger effect = lower value 0.99 | S. cerevisiae deletion strains, locus YNL020C, strain ARK1, stronger effect = lower value 1.01 | S. cerevisiae deletion strains, locus YNL161W, strain CBK1, stronger effect = lower value 0.981 | S. cerevisiae deletion strains, locus YNL183C, strain NPR1, stronger effect = lower value 1.06 | S. cerevisiae deletion strains, locus YNL207W, strain RIO2, stronger effect = lower value 0.977 | S. cerevisiae deletion strains, locus YNL222W, strain SSU72, stronger effect = lower value 0.977 | S. cerevisiae deletion strains, locus YNL307C, strain MCK1 (second series), stronger effect = lower value 0.997 | S. cerevisiae deletion strains, locus YOL078W, strain AVO1, stronger effect = lower value 0.986 | S. cerevisiae deletion strains, locus YOL136C, strain PFK27, stronger effect = lower value 1.02 | S. cerevisiae deletion strains, locus YOR061W, strain CKA2, stronger effect = lower value 1.01 | S. cerevisiae deletion strains, locus YOR119C, strain RIO1, stronger effect = lower value 1.04 | S. cerevisiae deletion strains, locus YOR231W, strain MKK1, stronger effect = lower value 1.01 | S. cerevisiae deletion strains, locus YOR329C, strain SCD5, stronger effect = lower value 0.992 | S. cerevisiae deletion strains, locus YPL031C, strain PHO85, stronger effect = lower value 0.998 | S. cerevisiae deletion strains, locus YPL153C, strain RAD53, stronger effect = lower value 0.987 | S. cerevisiae deletion strains, locus YPL204W, strain HRR25, stronger effect = lower value 0.989 | S. cerevisiae deletion strains, locus YPL209C, strain IPL1, stronger effect = lower value 0.978 | S. cerevisiae deletion strains, locus YPL256C, strain CLN2, stronger effect = lower value 1.03 | S. cerevisiae deletion strains, locus YPR025C, strain CCL1, stronger effect = lower value 0.978 | S. cerevisiae deletion strains, locus YPR106W, strain ISR1, stronger effect = lower value 0.992 | S. cerevisiae deletion strains, locus YPR111W, strain DBF20, stronger effect = lower value 0.976 | S. cerevisiae deletion strains, strain NNK1, stronger effect = lower value 0.998 | S. cerevisiae deletion strains, strain TSCII, stronger effect = lower value 0.986

Cc1cc(=O)n2[nH]cnc2n1
inactive: S. cerevisiae deletion strains, locus YAL013W, strain DEP1, stronger effect = lower value 1.05 | S. cerevisiae deletion strains, locus YBR229C, strain ROT2, stronger effect = lower value 1.01 | [5] 1.06 | S. cerevisiae deletion strains, locus YDL134C, strain PPH21, stronger effect = lower value 0.964 | [1] 1.05 | S. cerevisiae deletion strains, locus YEL061C, strain CIN8, stronger effect = lower value 1 | S. cerevisiae deletion strains, locus YGR078C, strain PAC10, stronger effect = lower value 1.05 | [6] 1.14 | S. cerevisiae deletion strains, locus YHR087W, strain rtc3, stronger effect = lower value 0.99 | S. cerevisiae deletion strains, locus YJR043C, strain POL32, stronger effect = lower value 1.08 | S. cerevisiae deletion strains, locus YJR075W, strain HOC1, stronger effect = lower value 1.02 | S. cerevisiae deletion strains, locus YKL190W, strain CNB1, stronger effect = lower value 0.997 | S. cerevisiae deletion strains, locus YLR039C, strain RIC1, stronger effect = lower value 0.977 | S. cerevisiae deletion strains, locus YLR058C, strain SHM2 (second series), stronger effect = lower value 0.996 | S. cerevisiae deletion strains, locus YLR085C, strain ARP6, stronger effect = lower value 1.01 | S. cerevisiae deletion strains, locus YLR262C, strain YPT6, stronger effect = lower value 0.964 | S. cerevisiae deletion strains, locus YML094W, strain GIM5, stronger effect = lower value 0.985 | S. cerevisiae deletion strains, locus YMR219W, strain ESC1, stronger effect = lower value 0.99 | [2] 1.02 | S. cerevisiae deletion strains, locus YNL153C, strain GIM3, stronger effect = lower value 1.03 | S. cerevisiae deletion strains, locus YNL298W, strain CLA4 (second series), stronger effect = lower value 1.01 | S. cerevisiae deletion strains, locus YNL322C, strain KRE1, stronger effect = lower value 1 | S. cerevisiae deletion strains, locus YNR030W, strain Alg12, stronger effect = lower value 1.02 | [3] 0.997 | [4] 1.01 | S. cerevisiae deletion strains, locus YPR135W, strain CTF4, stronger effect = lower value 1.09 | S. cerevisiae strains, strain wild type, stronger effect = lower value 1.01
